Compound activity: PubChem, NMMLSC
Most compounds without a hit are left out; they make up all but 3.5% or so of the library.
BoNT F protease – inhibitors of Botulinum neurotoxin F light chain protease; Multiplex microsphere protease cleavage assay, flow cytometry; inhibition, % at 10 µM; AID 588497; hit rate 0.22% among 360,000; in the data active = inhibition above about 35%, passing the limit was not always enough; inconclusive = no clear call, values can overlap the other calls; note: plate controls were buffer without enzyme for full effect and enzyme alone for no effect
BoNT-A LC inh2 – BoNT A light chain protease inhibition; multiplex microsphere protease substrate cleavage, flow cytometry; inhibition, % at 10 µM; hit rate 0.17% among 360,000; AID 588499; note: plate controls were buffer without enzyme for full effect and enzyme alone for no effect
Autofluor counter – counter-screen for toxin protease inhibitors: compound fluorescence | fluorescence intensity (concentration not given with the values) | compound autofluorescence counterscreen, microsphere flow cytometry; stronger effect = higher value | hit rate 3.1% among 360,000; in the data active = fluorescence intensity above about 16000; inconclusive = no clear call, values can overlap the other calls
Anthrax LF inh2 – inhibitors of Bacillus anthracis lethal factor protease. P15917. multiplex microsphere protease cleavage assay, LF. inhibition, % at 10 µM. hit rate 0.12% among 360,000; note: plate controls were buffer without enzyme for full effect and enzyme alone for no effect
Numbers without * were called inactive; ! = a repeat was not active. Cut-off read from the data, not from the text of the source, unless noted: active = inhibition above about 30%; inconclusive = no clear call, values can overlap the other calls; inactive = below that.

What do the screens show for `Cc1ccccc1Cn1ccc(NC(=O)c2cc3nc(-c4ccco4)cc(C(F)(F)F)n3n2)n1`?
BoNT F protease: -3.0; BoNT-A LC inh2: -0.2; Autofluor counter: 2854; Anthrax LF inh2: 0.0

How did COc1ccc(-c2nc(-c3cccc(C)c3)no2)cc1OC do in these assays?
BoNT F protease: -0.8; BoNT-A LC inh2: 0.1; Autofluor counter: 7951; Anthrax LF inh2: -5.8

How did CCOC(=O)c1c(CN2CCCCC2)oc2ccc(OC)cc12 do in these assays?
BoNT F protease: -0.2; BoNT-A LC inh2: 0.6; Autofluor counter: 19520*!; Anthrax LF inh2: -0.3

How did O=C(Nc1ccc2c(c1)OCO2)C1(S(=O)(=O)c2ccc(Cl)cc2)CC1 do in these assays?
BoNT F protease: -7.7; BoNT-A LC inh2: -3.4; Autofluor counter: 24545*; Anthrax LF inh2: -3.4

How did Cc1c(C(=O)O)oc2c1/C(=N\O)CCC2 do in these assays?
BoNT F protease: 2.8; BoNT-A LC inh2: -0.5; Autofluor counter: 2344; Anthrax LF inh2: 0.0

What do the screens show for `CC(=O)c1ccc2c(c1)N(Cc1ccc3ccccc3c1)C(=O)C(C)S2` (stereo not drawn)?
BoNT F protease: -4.4; BoNT-A LC inh2: -0.2; Autofluor counter: 3426; Anthrax LF inh2: -5.9

Results for O=C1C=Cc2cccc3ccc(O)c1c23 ?
BoNT F protease: 12.3; BoNT-A LC inh2: 61.1*; Autofluor counter: 3437; Anthrax LF inh2: 38.0*

What do the screens show for `O=C(/C=C/c1cccs1)Nc1nc(-c2ccccc2)cs1`?
BoNT F protease: 1.5; BoNT-A LC inh2: 0.9; Autofluor counter: 22955*; Anthrax LF inh2: -3.7

How did CCN(CC)C(=O)c1sc2nc(-c3cccs3)cc(-c3cccs3)c2c1N do in these assays?
BoNT F protease: -6.4; BoNT-A LC inh2: 11.2; Autofluor counter: 4184; Anthrax LF inh2: 2.1

How did O=C(c1cccs1)c1ccccc1Cc1cccs1 do in these assays?
BoNT F protease: -1.3; BoNT-A LC inh2: 0.4; Autofluor counter: 3684; Anthrax LF inh2: -0.4

How did CC(C)N(C(=O)[C@H]1C[C@H](CC(=O)NCCCn2ccnc2)C(=O)N2CCc3c([nH]c4cc(CCC(=O)N(C)C)ccc34)[C@]12C)C(C)C do in these assays?
BoNT F protease: 0.7; BoNT-A LC inh2: 0.2; Autofluor counter: 3555; Anthrax LF inh2: 0.8

Results for Cc1cccc(NS(=O)(=O)c2ccc(C)c(C(=O)NNC(=O)c3csc(N4CCOCC4)n3)c2)c1 ?
BoNT F protease: -6.1; BoNT-A LC inh2: -0.6; Autofluor counter: 3018; Anthrax LF inh2: -9.1

What do the screens show for `CCOC(=O)C1=C(CNCc2ccc(C)cc2)NC(=O)NC1c1cc(C)ccc1C` (stereo not drawn)?
BoNT F protease: 8.6; BoNT-A LC inh2: 16.8; Autofluor counter: 17821*; Anthrax LF inh2: -17.6

What do the screens show for `CC1CCCC(NC(=O)CN2CCN(S(=O)(=O)c3ccc(Br)s3)CC2)C1C` (stereo not drawn)?
BoNT F protease: inconclusive; BoNT-A LC inh2: 2.0; Autofluor counter: 4243; Anthrax LF inh2: 2.4

How did Cc1ccc(Nc2nc(N)nc(CN3CCN(c4ccccc4F)CC3)n2)cc1 do in these assays?
BoNT F protease: -4.3; BoNT-A LC inh2: -0.8; Autofluor counter: 3836; Anthrax LF inh2: -4.7

Results for Nn1c(SCC(=O)Nc2ccc(F)cc2)nnc1C1CCCCC1 ?
BoNT F protease: 2.8; BoNT-A LC inh2: inconclusive; Autofluor counter: 21577*; Anthrax LF inh2: -4.6

Results for CCN1C(=O)[C@@H]2[C@@H]3CN(S(=O)(=O)c4ccc(C)cc4)[C@@H](c4ccccc4Cl)[C@@H]3C(=O)C[C@@H]2C1=O ?
BoNT F protease: -3.8; BoNT-A LC inh2: -0.3; Autofluor counter: 5594; Anthrax LF inh2: 1.5

What do the screens show for `Cc1ccc(C(=O)/C=C/c2ccc(-c3ccc(C)cc3)o2)cc1`?
BoNT F protease: 3.0; BoNT-A LC inh2: 40.9*; Autofluor counter: 2666; Anthrax LF inh2: 14.2

Results for CCC(=O)Oc1ccc(-c2nc(-c3cccnc3)no2)cc1 ?
BoNT F protease: -3.9; BoNT-A LC inh2: -2.6; Autofluor counter: 20402*; Anthrax LF inh2: 3.8

What do the screens show for `CCn1c(C)nc2cc(C(=O)NNS(=O)(=O)c3c(C)c(C)cc(C)c3C)ccc21`?
BoNT F protease: 2.2; BoNT-A LC inh2: -0.1; Autofluor counter: 24040*; Anthrax LF inh2: -0.6

Results for CC(=O)OC1CC(C)N(C(=O)c2ccccc2)c2ccc(C)cc21 (stereo not drawn) ?
BoNT F protease: -8.3; BoNT-A LC inh2: -5.0; Autofluor counter: 25080*; Anthrax LF inh2: -2.0

What do the screens show for `O=C(Nc1cccc(C(F)(F)F)c1)c1cc2c(=O)c3ccccc3oc2nc1C(F)(F)F`?
BoNT F protease: -5.3; BoNT-A LC inh2: inconclusive; Autofluor counter: 23568*; Anthrax LF inh2: 1.4

How did CCN(CC)CCN1C(=O)c2ccccc2NC1c1ccc(C)cc1 (stereo not drawn) do in these assays?
BoNT F protease: 2.4; BoNT-A LC inh2: inconclusive; Autofluor counter: 23099*; Anthrax LF inh2: -3.5

Results for COc1ccc([C@H]2C[C@H](n3cc(C4CC4)nn3)[C@@H](O)CN2CC2CCCCC2)cc1 ?
BoNT F protease: -4.0; BoNT-A LC inh2: -0.2; Autofluor counter: 4585; Anthrax LF inh2: -6.9
